# Data reported in PubChem BioAssay (EPA / NIEHS).
# Values joined by “and” are separate entries in the source; they are usually repeats but may differ in a detail not shown here. Identical values can stand only once. Records with an inconclusive call do not appear. More than one record can exist for a structure, and the calls need not agree. Active and inactive are the calls of the source. Rule for the calls, unless noted: active = hit-call score of the fitted dose curve at least 0.9, where 1 is the maximum; inconclusive = response in the unintended direction; inactive = score below 0.9.
# What was measured:
# [1] = biological target: human Dopamine Transporter (DAT), SLC6A3 (gene 6531) (UniProt Q01959); assay: NVS_TR_hDAT: NovaScreen (NVS) Transporter Assay for human Dopamine Transporter (DAT) (AID 2283374);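 note: activity means loss of bound radioligand signal relative to DMSO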
# Chain of human Dopamine Transporter (DAT), SLC6A3 (gene 6531) (Q01959 whole entry, looked up): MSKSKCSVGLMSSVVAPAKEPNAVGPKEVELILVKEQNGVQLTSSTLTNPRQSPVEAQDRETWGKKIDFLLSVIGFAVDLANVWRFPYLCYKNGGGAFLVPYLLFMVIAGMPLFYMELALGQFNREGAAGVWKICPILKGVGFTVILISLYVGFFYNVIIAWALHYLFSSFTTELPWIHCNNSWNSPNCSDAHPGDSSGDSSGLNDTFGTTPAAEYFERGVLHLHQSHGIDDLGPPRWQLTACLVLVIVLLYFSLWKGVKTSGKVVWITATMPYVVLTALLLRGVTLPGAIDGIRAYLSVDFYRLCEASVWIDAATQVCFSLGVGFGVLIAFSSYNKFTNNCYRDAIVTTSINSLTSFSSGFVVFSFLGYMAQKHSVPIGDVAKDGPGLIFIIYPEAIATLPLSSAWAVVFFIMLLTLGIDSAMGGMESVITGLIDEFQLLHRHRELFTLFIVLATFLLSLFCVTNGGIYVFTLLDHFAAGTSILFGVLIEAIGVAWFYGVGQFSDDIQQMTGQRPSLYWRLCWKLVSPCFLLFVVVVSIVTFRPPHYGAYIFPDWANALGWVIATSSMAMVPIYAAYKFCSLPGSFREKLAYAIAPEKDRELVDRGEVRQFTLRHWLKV
# Summary of the method: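 Duplicate single-point screening at 25 uM preceded concentration-series follow-up of actives. Binding was measured by competitive displacement of a radioligand from DAT protein, filter-counted by scintillation 1 h after dosing. Decrease relative to DMSO taken as activity.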
# [2] = biological target: human Norepinephrine Transporter (NET), SLC6A2 (gene 6530) (UniProt P23975); assay: NVS_TR_hNET: NovaScreen (NVS) Transporter Assay for human Norepinephrine Transporter (NET) (AID 2283377);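 note: cell-free membrane protein extracted from CHO cells expressing human NET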;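 for AC50: displacement of radioligand from human NET seen as loss of scintillation signal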
# Chain of human Norepinephrine Transporter (NET), SLC6A2 (gene 6530) (P23975 whole entry, looked up): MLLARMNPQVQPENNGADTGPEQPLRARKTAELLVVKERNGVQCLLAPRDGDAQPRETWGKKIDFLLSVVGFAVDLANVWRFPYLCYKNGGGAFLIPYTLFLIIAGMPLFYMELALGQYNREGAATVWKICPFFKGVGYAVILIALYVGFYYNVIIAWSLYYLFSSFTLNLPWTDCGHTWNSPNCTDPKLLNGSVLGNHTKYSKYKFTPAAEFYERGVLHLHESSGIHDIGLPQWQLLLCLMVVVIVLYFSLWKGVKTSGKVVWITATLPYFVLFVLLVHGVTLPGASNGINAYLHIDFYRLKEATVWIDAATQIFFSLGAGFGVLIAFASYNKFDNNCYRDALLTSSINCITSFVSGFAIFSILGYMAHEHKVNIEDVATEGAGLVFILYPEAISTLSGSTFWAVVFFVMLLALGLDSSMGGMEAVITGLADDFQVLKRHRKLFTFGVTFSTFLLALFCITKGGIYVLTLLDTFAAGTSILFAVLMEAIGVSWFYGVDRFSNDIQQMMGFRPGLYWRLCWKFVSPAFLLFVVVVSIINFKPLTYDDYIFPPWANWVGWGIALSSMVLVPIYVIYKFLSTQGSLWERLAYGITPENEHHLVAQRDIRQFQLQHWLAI
# Summary of the method: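 Single-concentration duplicate screen at 25 uM, then concentration-response for actives; displacement of specific radioligand from human NET in CHO membrane extracts, filter-based scintillation detection at 1 h relative to DMSO.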
# [3] = biological target: rat Serotonin Transporter (SERT), Slc6a4 (gene 25553) (UniProt P31652); assay: NVS_TR_rSERT: NovaScreen (NVS) Transporter Assay for rat Serotonin Transporter (SERT) (AID 2283375)
# Chain of rat Serotonin Transporter (SERT), Slc6a4 (gene 25553) (P31652 whole entry, looked up): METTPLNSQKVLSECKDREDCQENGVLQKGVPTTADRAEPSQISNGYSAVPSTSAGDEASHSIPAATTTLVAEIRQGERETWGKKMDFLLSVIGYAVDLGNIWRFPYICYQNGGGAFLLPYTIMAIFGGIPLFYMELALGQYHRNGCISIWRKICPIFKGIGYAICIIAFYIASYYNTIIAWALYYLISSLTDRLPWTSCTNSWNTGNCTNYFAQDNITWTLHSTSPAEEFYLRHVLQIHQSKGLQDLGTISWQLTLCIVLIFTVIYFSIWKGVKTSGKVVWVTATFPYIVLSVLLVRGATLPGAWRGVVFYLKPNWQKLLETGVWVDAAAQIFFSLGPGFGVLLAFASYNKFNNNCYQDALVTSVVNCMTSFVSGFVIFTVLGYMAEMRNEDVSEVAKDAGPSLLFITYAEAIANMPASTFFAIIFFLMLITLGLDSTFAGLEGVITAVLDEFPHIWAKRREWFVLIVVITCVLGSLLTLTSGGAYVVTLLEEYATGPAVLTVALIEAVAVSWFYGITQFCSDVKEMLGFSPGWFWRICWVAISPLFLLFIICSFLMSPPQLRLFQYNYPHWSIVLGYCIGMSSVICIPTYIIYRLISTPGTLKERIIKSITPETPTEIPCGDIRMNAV
# Summary of the method: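 Radioligand binding with competitive displacement on rat forebrain membrane preparations, counted by filtration and scintillation after 1 h. Primary single-point duplicates at 25 uM; active chemicals followed up in concentration-response. DMSO served as baseline.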
# [4] = biological target: Estrogen receptor beta (Homo sapiens) (UniProt Q92731); assay: OT_ER_ERbERb_1440: Odyssey Thera (OT) 24-hour HEK293T Protein-Complementation Assay for Estrogen Receptor-beta/-beta Homodimer (AID 2283380);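 note: fluorescence gain from ER beta LBD homodimer complementation read by laser scanning cytometry; scored as signal increase over DMSO baseline for both agonists and antagonists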
# Chain of Estrogen receptor beta (Homo sapiens) (Q92731 whole entry, looked up, the tested form may be a part): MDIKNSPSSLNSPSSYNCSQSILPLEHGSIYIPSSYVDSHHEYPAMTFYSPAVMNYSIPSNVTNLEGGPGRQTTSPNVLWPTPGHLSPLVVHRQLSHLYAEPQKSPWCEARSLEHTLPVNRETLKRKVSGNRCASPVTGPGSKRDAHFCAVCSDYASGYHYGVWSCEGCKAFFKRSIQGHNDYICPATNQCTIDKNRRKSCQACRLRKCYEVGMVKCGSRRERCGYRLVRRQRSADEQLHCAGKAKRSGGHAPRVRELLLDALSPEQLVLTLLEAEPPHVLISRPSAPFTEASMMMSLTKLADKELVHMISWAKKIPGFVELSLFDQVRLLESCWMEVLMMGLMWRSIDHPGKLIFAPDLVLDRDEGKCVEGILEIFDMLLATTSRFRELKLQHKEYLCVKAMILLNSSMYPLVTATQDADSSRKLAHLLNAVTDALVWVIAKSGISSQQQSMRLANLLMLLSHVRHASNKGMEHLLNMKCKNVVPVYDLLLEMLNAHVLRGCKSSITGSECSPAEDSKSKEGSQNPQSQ
# Summary of the method: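 Fluorescence increase, nuclear for agonists or whole-cell for antagonists, relative to DMSO vehicle, quantified by laser scanning cytometer after fixation and Draq5 staining. Readout from 24 h treatment of HEK293T cells carrying complementation-paired ER beta LBD (aa 310-547).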
# [5] = biological target: mouse Estrogen Receptor alpha (Era), Esr1 (gene 13982) (UniProt P19785); assay: NVS_NR_mERa: NovaScreen (NVS) Nuclear Receptor Binding Assay for mouse Estrogen Receptor alpha (Era) (AID 2283378);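 note: hit means loss of bound radioligand signal relative to DMSO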
# Chain of mouse Estrogen Receptor alpha (Era), Esr1 (gene 13982) (P19785 whole entry, looked up): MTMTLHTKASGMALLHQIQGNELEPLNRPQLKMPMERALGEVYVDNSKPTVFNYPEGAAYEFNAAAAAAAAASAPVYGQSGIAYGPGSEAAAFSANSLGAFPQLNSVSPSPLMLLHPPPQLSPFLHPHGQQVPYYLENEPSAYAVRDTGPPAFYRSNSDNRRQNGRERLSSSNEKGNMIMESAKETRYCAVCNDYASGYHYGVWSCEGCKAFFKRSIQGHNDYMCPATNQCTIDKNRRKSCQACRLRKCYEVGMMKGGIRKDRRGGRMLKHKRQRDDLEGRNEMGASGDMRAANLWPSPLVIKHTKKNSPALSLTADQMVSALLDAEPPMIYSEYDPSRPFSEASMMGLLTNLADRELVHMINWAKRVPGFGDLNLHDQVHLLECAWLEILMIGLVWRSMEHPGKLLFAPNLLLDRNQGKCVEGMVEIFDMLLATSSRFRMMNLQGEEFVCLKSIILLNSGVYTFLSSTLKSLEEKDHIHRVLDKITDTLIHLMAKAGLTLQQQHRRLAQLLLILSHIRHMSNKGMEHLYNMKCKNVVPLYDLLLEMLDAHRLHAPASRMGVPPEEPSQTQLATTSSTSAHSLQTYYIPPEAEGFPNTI
# Summary of the method: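 Filter radiodetection of radioligand displacement from extracted receptor protein, measured 18 h post-dose. Single 25 uM concentration in duplicate initially, with concentration-series follow-up. Binding loss fitted relative to DMSO.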
# [6] = biological target: Agonist Androgen Response Element (ARE), AR (gene 367) (UniProt P10275); assay: OT_AR_ARELUC_AG_1440: Odyssey Thera (OT) 24-hour CHO-K1 Luciferase Assay for Agonist Androgen Response Element (ARE) (AID 2283379)
# Chain of Agonist Androgen Response Element (ARE), AR (gene 367) (P10275 whole entry, looked up): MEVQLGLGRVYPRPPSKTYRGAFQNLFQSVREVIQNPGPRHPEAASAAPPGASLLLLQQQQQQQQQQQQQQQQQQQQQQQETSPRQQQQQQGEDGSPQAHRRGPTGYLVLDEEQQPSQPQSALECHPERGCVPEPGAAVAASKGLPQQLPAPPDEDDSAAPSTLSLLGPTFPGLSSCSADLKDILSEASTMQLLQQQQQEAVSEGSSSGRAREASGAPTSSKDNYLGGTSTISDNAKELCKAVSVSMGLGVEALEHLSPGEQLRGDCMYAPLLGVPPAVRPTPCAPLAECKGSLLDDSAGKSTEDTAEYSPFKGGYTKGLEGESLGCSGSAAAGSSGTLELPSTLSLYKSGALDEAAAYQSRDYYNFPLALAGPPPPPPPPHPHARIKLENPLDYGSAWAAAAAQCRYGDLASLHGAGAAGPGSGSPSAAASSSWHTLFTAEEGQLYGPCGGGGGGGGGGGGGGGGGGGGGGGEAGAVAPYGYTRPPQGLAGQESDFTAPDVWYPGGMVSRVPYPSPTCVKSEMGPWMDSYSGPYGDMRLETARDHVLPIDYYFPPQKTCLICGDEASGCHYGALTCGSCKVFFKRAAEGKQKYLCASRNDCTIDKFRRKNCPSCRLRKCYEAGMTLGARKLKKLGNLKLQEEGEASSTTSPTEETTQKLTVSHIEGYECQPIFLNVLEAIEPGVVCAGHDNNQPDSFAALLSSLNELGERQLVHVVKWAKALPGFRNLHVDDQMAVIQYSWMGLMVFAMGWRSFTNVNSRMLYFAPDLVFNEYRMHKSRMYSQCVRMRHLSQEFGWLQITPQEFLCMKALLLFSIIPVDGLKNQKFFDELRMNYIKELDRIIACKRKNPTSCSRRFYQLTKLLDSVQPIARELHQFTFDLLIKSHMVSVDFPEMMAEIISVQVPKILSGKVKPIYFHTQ
# Summary of the method: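 Readout: luciferase bioluminescence from CHO-K1 ARE-luc cells, measured 24 h post-dosing; agonism = increased mean luminescence vs DMSO controls, fitted in positive direction.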
# [7] = biological target: Estrogen receptor (Homo sapiens) (UniProt P03372); assay: OT_ERa_GFPERaERE_0480: Odyssey Thera (OT) 8-hour HeLa Transcription Induction Assay for Estrogen Receptor (AID 2283381; active = hit-call score of the fitted dose curve at least 0.9, where 1 is the maximum; inactive = score below 0.9)
# Chain of Estrogen receptor (Homo sapiens) (P03372 whole entry, looked up): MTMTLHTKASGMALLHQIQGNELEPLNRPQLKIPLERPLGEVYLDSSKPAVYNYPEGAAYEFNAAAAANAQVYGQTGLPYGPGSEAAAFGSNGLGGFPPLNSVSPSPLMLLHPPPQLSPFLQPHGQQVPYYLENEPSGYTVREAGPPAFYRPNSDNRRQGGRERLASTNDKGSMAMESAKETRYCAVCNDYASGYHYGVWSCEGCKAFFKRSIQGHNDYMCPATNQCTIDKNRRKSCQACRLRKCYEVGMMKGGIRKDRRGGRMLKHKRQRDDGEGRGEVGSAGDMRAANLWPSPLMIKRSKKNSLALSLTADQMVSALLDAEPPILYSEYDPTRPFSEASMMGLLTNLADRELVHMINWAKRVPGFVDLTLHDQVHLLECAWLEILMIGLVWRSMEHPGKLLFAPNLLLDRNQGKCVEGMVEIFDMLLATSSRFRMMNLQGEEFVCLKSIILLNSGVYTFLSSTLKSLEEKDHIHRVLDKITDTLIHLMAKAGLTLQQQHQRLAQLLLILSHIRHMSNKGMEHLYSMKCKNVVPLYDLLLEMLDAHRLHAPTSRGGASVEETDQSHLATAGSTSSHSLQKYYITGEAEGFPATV
# Summary of the method: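 An 8 h HeLa transcription-induction format with a GFP reporter under ERE control, read by fluorescence microscopy; single endpoint fitted positively with DMSO as baseline.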
# [8] = biological target: Estrogen receptor (Homo sapiens) (UniProt P03372); assay: OT_ERa_GFPERaERE_0120: Odyssey Thera (OT) 2-hour HeLa Transcription Induction Assay for Estrogen Receptor (AID 2283382)
# Summary of the method: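 Two-hour compound treatment of HeLa cells preceded microscopy imaging of an inducible fluorescent reporter. Image-based quantification gave one endpoint, analysed for signal increase relative to DMSO controls.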
# [9] = biological target: Bile acid receptor (Homo sapiens) (UniProt Q96RI1); assay: OT_FXR_FXRSRC1_0480: Odyssey Thera (OT) 8-hour HEK293T Protein-Complementation Assay for Farnesoid X receptor/SRC-1 Co-activator (AID 2283383)
# Chain of Bile acid receptor (Homo sapiens) (Q96RI1 whole entry, looked up): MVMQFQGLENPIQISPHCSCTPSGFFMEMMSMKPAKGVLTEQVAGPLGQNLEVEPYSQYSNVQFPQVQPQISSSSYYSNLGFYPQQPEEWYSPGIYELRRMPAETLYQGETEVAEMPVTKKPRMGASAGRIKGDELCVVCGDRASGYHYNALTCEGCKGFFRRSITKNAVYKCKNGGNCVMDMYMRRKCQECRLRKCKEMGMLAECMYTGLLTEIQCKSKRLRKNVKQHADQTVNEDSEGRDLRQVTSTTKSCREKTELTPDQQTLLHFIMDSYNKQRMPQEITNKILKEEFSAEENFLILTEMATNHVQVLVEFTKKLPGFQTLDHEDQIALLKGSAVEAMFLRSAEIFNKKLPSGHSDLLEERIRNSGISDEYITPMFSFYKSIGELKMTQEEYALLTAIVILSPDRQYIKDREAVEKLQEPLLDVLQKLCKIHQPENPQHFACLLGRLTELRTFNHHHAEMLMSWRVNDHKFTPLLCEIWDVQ
# Summary of the method: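 Readings were taken 8 h after dosing HEK293T cells in a split-reporter complementation format pairing FXR with SRC-1. Increased fluorescence relative to DMSO-treated wells defined activity.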
structure (smiles),measurement,setting,value
CN(C)c1ccc(C(=C2C=CC(=[N+](C)C)C=C2)c2ccccc2)cc1,AC50,[1],6.41 µM (active) and 3.13 µM (active)
same,AC50,[2],18.3 µM (active) and 5.15 µM (active)
Clc1ccc(Nc2nnc(Cc3ccncc3)c3ccccc23)cc1,AC50,[1],987 nM (active)
same,outcome,[3],inactive
same,AC50,[2],0.898 µM (active)
Oc1cc2ccccc2cc1O,outcome,[2],inactive
C[C@]12CC[C@@H]3c4ccc(O)cc4CC[C@H]3[C@@H]1C[C@@H](O)[C@@H]2O,AC50,[1],15400 nM (active)
same,AC50,[4],0.03 µM (active)
Nc1cc(Cl)c(-c2cc(Cl)c(N)cc2Cl)cc1Cl,AC50,[5],389 nM (active)
CCCCCc1ccc(O)cc1,AC50,[1],6090 nM (active)
same,AC50,[2],14.6 µM (active)
CC(C)(C)c1ccc(O)c(O)c1,AC50,[2],18.4 µM (active)
same,outcome,[2],inactive
CCCCCCCCCCCCCCCCCC[N+](C)(C)Cc1ccccc1,outcome,[1],inactive
same,AC50,[3],7.73 µM (active)
same,AC50,[2],2.49 µM (active)
NC(=NCCCCCCN=C(N)/N=C(\N)Nc1ccc(Cl)cc1)/N=C(\N)Nc1ccc(Cl)cc1,AC50,[1],458 nM (active)
same,AC50,[3],0.322 µM (active)
same,AC50,[2],0.356 µM (active)
same,AC50,[5],137 nM (active) and 292 nM (active)
same,outcome,[6],inactive
same,AC50,[7],24.5 µM (active)
same,AC50,[8],28.6 µM (active)
Cc1[nH]nc2c1N=C(c1ccccc1Cl)c1cc([N+](=O)[O-])ccc1N2,outcome,[4],inactive
same,AC50,[9],1.06 µM (active)
CCCCc1oc2ccccc2c1C(=O)c1cc(I)c(OCCN(CC)CC)c(I)c1,outcome,[4],inactive
same,outcome,[7],inactive
same,outcome,[8],inactive
same,AC50,[9],9.16 µM (active)
CC(=O)Nc1ccc(O)cc1,outcome,[6],inactive
same,outcome,[4],inactive
